Here are results for 71 compounds from ChEMBL document CHEMBL3988442, “University of Dundee, Small-Polar-MMV Screening Library” (2021).

Structures are written as SMILES. Screen size: about 48,000 compounds; about 13,000 (27%) showed an effect of 50% or more. The list shows a part of the results.

For this test, the system named is Wolbachia pipientis. Kind of test: Anti-Wolbachia Cell-Based Screen. Format: functional. Further details: scale not given: in the data most compounds retested in dose-response had high values. The note with it: 5 µM.
Consider `CN1CCN(C2CCN(c3ccnc(-c4ccccc4)n3)CC2)C1=O`, for which the “Percent Effect” value was 9.74%.
Then `O=C(CCCc1ccccn1)N1CCOc2ccc(F)cc21`, with -6.681%; and `CO[C@@H]1CCN(Cc2cnn(C)c2)[C@@H]2CN(Cc3ccco3)C[C@@H]21.O=C(O)C(F)(F)F.O=C(O)C(F)(F)F`, with 6.003%; and `Cc1ccc(N2CC[C@H](OCC3CC3)[C@@H]2Cc2cccnc2)nn1.O=C(O)C(F)(F)F`, with 91.78%.
In the case of `CO[C@@H]1CC[C@H]2[C@H]1OCCN2C(=O)c1ccc(C)o1`, the “Percent Effect” value is -15.27%.
Then `Cc1csc(N2CCN(Cc3cnc(C)s3)CC2C)n1` (stereo unspecified), with -7.074%; and `CN(Cc1nnc(C2CC2)n1C)C1CCN(CCc2ccccc2)C1` (stereo unspecified), with -2.973%.
For `O=C(NCc1ccc(N2CCCC2)nc1)N1CCc2sccc2C1`, the “Percent Effect” value was -1.896%.
For `COCCn1cnc2ccc(NC(=O)C3CC3)cc2c1=O`, the “Percent Effect” value amounted to 108.4%.
As to `COc1ccc(C(C)Nc2ncc(C(N)=O)cc2Cl)cc1F` (stereo unspecified), the “Percent Effect” value was -11.64%.
As for `CC(OCC1CC1)C(=O)N1CCCN(Cc2cnn(C)c2)CC1` (stereo unspecified), the “Percent Effect” value is reported as 6.432%.
`CCN(CC)C1(Cc2cc(-c3ccccn3)on2)COC1`: the “Percent Effect” value came to -7.749%.
The same measure for `CCN1CC[C@]2(CN(C(=O)[C@H]3CCCO3)C[C@H]2c2ccccc2)C1=O`: -5.714%.
Consider `CN(C)C(=O)c1n[nH]c2c1CN(CC1CCC1)C2.O=C(O)C(F)(F)F.O=C(O)C(F)(F)F`, for which the “Percent Effect” value was determined as 93.12%.
Then `CC(C)c1noc(C(C)N2CCN(Cc3ccccc3C#N)CC2)n1` (stereo unspecified), with -2.438%; and `CN(Cc1ccc(F)cc1)[C@@H]1CN(C(=O)c2cccs2)C[C@H]1O`, with 3.837%.
On to `Cl.O=C(NC1CCCC1)c1cc(C2CCCNC2)n[nH]1` (stereo unspecified), for which the “Percent Effect” value was found to be 150.1%.
Then `O=C1CCCN1C1CCN(S(=O)(=O)CCOc2ccc(F)cc2)CC1`, with 0.4633%.
Take `CSc1nccc(N2CCN(C)C3(CCC(=O)N(CC4CC4)CC3)C2)n1` (stereo unspecified): the “Percent Effect” value is listed as -14.1%.
On to `Cc1nc(CN2CCc3cc(C(=O)O)c(N(C)C)nc3CC2)cs1.O=C(O)C(F)(F)F.O=C(O)C(F)(F)F`, for which the “Percent Effect” value was found to be 99.11%.
The same measure for `CC(C)CN1CCc2[nH]cnc2C12CCN(C(=O)c1cccnc1)CC2`: 1.531%; for `Cc1nn(C)cc1S(=O)(=O)N[C@@H]1CC[C@@H](n2ccnc2C)[C@@H]1O`: 99.22%.
Take `CCCS(=O)(=O)N1CCOC2(COCCN(C(C)=O)C2)C1` (stereo unspecified): the “Percent Effect” value is -8.657%.
As for `Cc1cnc(C(=O)N2CC[C@H]3C[C@@H](c4nc(C)cs4)O[C@@H]3C2)cn1`, the “Percent Effect” value is recorded as -16.87%.
`CCc1ccc(C(NCC(N)=O)C(C)(C)C)o1` (stereo unspecified): the “Percent Effect” value came to -15.62%.
The same measure for `CCc1noc(C(C)N2CCC(NC(=O)c3ccc(C)s3)CC2)n1` (stereo unspecified): -3.823%; for `O=C(Cn1nnc(-c2cc3ccccc3o2)n1)N1CCOCC1`: -8.281%; for `Cc1nn(C)cc1-c1ccnc(N2CCN(c3ccccc3)C(=O)C2)n1`: -10.97%.
For the compound `CC(C)n1cnnc1CN(C)Cc1cnc(-c2cccs2)nc1`, the “Percent Effect” value is on record as 3.781%.
The same measure for `FC(F)(F)C1CCc2nnc(CNCc3ccsc3)n2C1` (stereo unspecified): 11.3%; for `O=C(NC1CCC1)[C@@H]1CCO[C@@H]2CCN(C3CCCC3)C[C@H]21.O=C(O)C(F)(F)F`: -6.007%.
As for `CCN(c1ccc(C(=O)N(Cc2cnn(C)c2)C(C)C)cn1)C(C)C`, the “Percent Effect” value is -13.88%.
`Cc1ccc(F)cc1S(=O)(=O)Nc1ccc2c(C(=O)O)c[nH]c2c1`: the “Percent Effect” value was found to be 88.84%.
Then `CN(CC(F)(F)F)C(=O)C1CSCN1C(=O)OC(C)(C)C` (stereo unspecified), with 6.249%.
Turning to `CNC(=O)C1CN(Cc2ccc(C#N)cc2F)c2ccccc2O1` (stereo unspecified), the “Percent Effect” value is on record as -15.36%.
Then `O[C@H]1[C@H](NCCc2ccccn2)c2ccccc2C12CCNCC2`, with 4.411%.
Then `O=C(c1ccncc1)N1CCc2ncnc(C3CCOC3)c2CC1` (stereo unspecified), with 1.428%; and `CN(C)CC(=O)N1CCOCC2(C1)CN(c1ccccc1)C(=O)CO2` (stereo unspecified), with -12.92%.
As for `Cc1cc(N2CCN(Cc3ccc(C)o3)CC2)cc(C)n1`, the “Percent Effect” value was 4.051%.
Regarding `CCC(CNS(N)(=O)=O)Oc1ccccc1F` (stereo unspecified), the “Percent Effect” value is -4.298%.
For the compound `O=C(c1cncc(N2CCC(O)(CO)CC2)n1)N1CCCC1`, the “Percent Effect” value was -6.183%.
The same measure for `Cc1cn2c(n1)CCC(NS(=O)(=O)c1ccc(C)s1)C2` (stereo unspecified): -1.096%; for `Cc1cc(C(=O)Nc2ccc(CN3CCOCC3)cn2)n(C)n1`: -8.587%; for `CSC(CNS(=O)(=O)c1cnn(C)c1)c1cccc(Cl)c1` (stereo unspecified): -0.2397%.
Take `Cc1ccc2nc(C3CCCN(Cc4ccccc4)C3)nc(O)c2c1` (stereo unspecified): the “Percent Effect” value was determined as 104.3%.
Then `Cc1ccc(NCCNC(=O)c2cc(CC(C)C)n[nH]2)nn1`, with 121%; and `CCN(CC)CC1CN(CCc2ccccc2)Cc2nccn2C1.O=C(O)C(F)(F)F.O=C(O)C(F)(F)F` (stereo unspecified), with 77.99%.
Regarding `CC(SCc1ccc(Br)c2cccnc12)C(N)=O` (stereo unspecified), the “Percent Effect” value stood at -7.187%.
Then `CC(Nc1cccc(CN2CCOC2=O)c1)C(=O)NC(N)=O` (stereo unspecified), with 6.904%; and `CC(=O)N1CCC(CN2CCN(Cc3nccn3C)C(C)C2)CC1` (stereo unspecified), with -3.409%.
As for `CN(C)C(C(=O)N1CCC(CCO)CC1)c1ccccc1F` (stereo unspecified), the “Percent Effect” value is -9.373%.
For `COc1cc(Cl)ccc1C(=O)NCC(=O)Nc1nccs1`, the “Percent Effect” value was -9.549%.
The same measure for `O=C(NCCN1CCOCC1)NCc1cccnc1-n1cccn1`: -2.618%; for `Cc1cccc(CNC(=O)CC2CCN(C(=O)C(C)C)CC2)n1`: 83.92%.
In the case of `O=C(CCc1ccco1)Nc1ncn(CC(=O)N2CCCCCC2)n1`, the “Percent Effect” value is 1.429%.
Regarding `C1CC(N2Cc3nnn(CC4CC4)c3C(COCC3CC3)C2)C1.O=C(O)C(F)(F)F` (stereo unspecified), the “Percent Effect” value is listed as 96.7%.
Then `CCN1Cc2cc(OC)ccc2N(CC(C)(C)O)CCC1=O`, with 102.5%.
For `CCCc1nnc(NCCc2noc(C3CCCC3)n2)o1`, the “Percent Effect” value is on record as 110.1%.
The same measure for `Cc1ccc(C)c(NC(=O)c2n[nH]c(-n3cnnc3)n2)c1`: 8.614%; for `CCN(CC)C(C(=O)Nc1ccc2c(c1)CCC(=O)N2)c1ccccc1` (stereo unspecified): -21.99%.
The same measure for `N#CCCNC(=O)CN1CCC(c2cc3ccccc3[nH]2)CC1`: 7.04%; for `O=c1[nH]c(N2CC(O)C2)nc2c1cnn2-c1ccccc1`: 21.25%; for `Cc1cnn(CC2CCCN2Cc2nnc(-c3ccccc3)o2)c1` (stereo unspecified): 97.7%.
As to `CN(Cc1ccc([S+](C)[O-])cc1)c1ccc(Cl)cn1` (stereo unspecified), the “Percent Effect” value is -11.61%.
Then `Clc1ccc(-n2cc(CNC3CCc4ncnn4C3)cn2)cc1` (stereo unspecified), with -12.36%; and `CN(C1CCCC1)C(C)(C)C(=O)NCCNC(N)=O`, with -0.4481%; and `CNC(=O)[C@H]1C[C@@H]2CN(Cc3csc(C)n3)C[C@@H]2N1S(C)(=O)=O.O=C(O)C(F)(F)F`, with 110%.
Then `CC(C)c1nccn1CCCNC(=O)c1ccc(-c2cncnc2)nc1`, with -0.1776%; and `CNC(=O)NC(=O)CSc1ccc2c(c1)CCC2`, with -2.658%.
Then `COCC(=O)NCc1cc(=O)n2c(n1)CN(Cc1ccccc1)CCC2.O=C(O)C(F)(F)F`, with 93.29%; and `COCCN1C(=O)CCC12CCN(C(=O)CNC(C)=O)CC2`, with 102.7%.
